DT40 TDP1 CPT – DT40-hTDP1 cell growth loss with CPT; chicken DT40 Tdp1-/-;hTDP1 cells + 20 nM CPT, ATP luminescence, 48 h; Potency, µM (top dose mostly 46.2 µM), without a hit: at the highest dose activity change, negative = growth inhibition, actives largely listed as inhibitors; actives 12% (n = 420,000); note: potency is the fitted concentration of half-maximal effect; nearly all actives have a fitted effect of over 55% in size
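Cell growth measured by CellTiter-Glo luminescence after a minimum 48 h, 37 C compound exposure with 20 nM CPT in Tdp1-knockout DT40 cells stably expressing hTDP1, seeded 400/well; qHTS titration format.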
TDP1 block – blocks human tyrosyl-DNA phosphodiesterase 1; Q9NUW8; Potency, µM (series often up to 130 µM), for inactives: top-dose activity change, negative = inhibition, most hits filed as inhibitors; recombinant TDP1, AlphaScreen DNA substrate cleavage; actives 0.28% (n = 350,000); note: potency is the fitted concentration of half-maximal effect; nearly all actives have a fitted effect of over 40% in size
Target sequence (Q9NUW8 whole entry, looked up): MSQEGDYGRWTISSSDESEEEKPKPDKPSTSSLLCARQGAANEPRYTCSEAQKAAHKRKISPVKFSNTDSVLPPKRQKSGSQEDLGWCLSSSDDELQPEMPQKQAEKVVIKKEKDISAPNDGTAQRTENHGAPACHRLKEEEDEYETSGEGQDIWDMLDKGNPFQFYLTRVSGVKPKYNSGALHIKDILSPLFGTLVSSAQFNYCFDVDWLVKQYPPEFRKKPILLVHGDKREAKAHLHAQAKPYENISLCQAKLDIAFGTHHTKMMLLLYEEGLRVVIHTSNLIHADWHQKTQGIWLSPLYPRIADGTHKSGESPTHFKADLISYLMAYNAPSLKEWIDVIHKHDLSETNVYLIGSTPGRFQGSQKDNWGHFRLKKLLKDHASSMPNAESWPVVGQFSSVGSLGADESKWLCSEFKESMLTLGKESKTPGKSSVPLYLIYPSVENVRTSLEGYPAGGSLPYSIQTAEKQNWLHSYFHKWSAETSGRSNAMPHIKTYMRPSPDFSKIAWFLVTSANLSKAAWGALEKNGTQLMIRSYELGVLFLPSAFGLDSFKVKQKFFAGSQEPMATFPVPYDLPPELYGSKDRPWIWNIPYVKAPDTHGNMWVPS
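Recombinant E. coli-expressed Tdp1 (1 nM) preincubated with compound 15 min at RT, then 5'-biotin/3'-phosphotyrosine-FITC DNA substrate (15 nM) added for 5 min. AlphaScreen beads (10 ug/ml) added, 10 min RT; tyrosine-FITC cleavage read as signal loss.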
DT40 TDP1 no CPT – qHTS for Inhibitors of human tyrosyl-DNA phosphodiesterase 1 (TDP1): qHTS in cells in absence of CPT; DT40 Tdp1-/- hTDP1 cells, no CPT, ATP luminescence, 48 h; Potency, µM (top dose mostly 46.2 µM), inactives show at the highest dose activity change, negative = growth inhibition, actives largely listed as inhibitors; actives 15% (n = 420,000); AID 686978, 2013; note: potency is the fitted concentration of half-maximal effect; nearly all actives have a fitted effect of over 55% in size
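Seeded 400 DT40-hTDP1 cells/well (vehicle DMSO, no 20 nM CPT); pinned compounds; ≥48 hr at 37 °C; CellTiter-Glo luminescence as viability measure.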
Giardia killer – kills Giardia lamblia; AID 540267; activity change, % at 7.66 µM, hits read low; actives 0.15% (n = 340,000); Giardia lamblia trophozoite viability; in the data active = activity change below about -80%; inconclusive = between about -30% and that limit;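 note: parasites exposed to compound for two days anaerobically before the ATP read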
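Killing of trophozoites was scored by loss of ATP luminescence after a 48 hrs anaerobic exposure to compounds at 37 deg C, using 100 cells per well.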
IL1B secr inh – inflammasome signaling inhibition, IL-1 beta readout | THP-1 LPS/ATP IL-1B secretion, AlphaLISA, 16 h; active compounds read low | activity change, % at 57.5 µM | actives 4.7% (n = 360,000) | AID 743279; in the data active = activity change below about -50%; inconclusive = mostly about -30% to -49%
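THP-1 cells pretreated 1 hr with compounds (up to 57.5 uM final), then stimulated with LPS (250 ng/mL final) plus ATP (1.25 mM final); secreted IL-1B measured by AlphaLISA after 16 hr, decreased signal indicating inhibition.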
ELG1 DNA repair – inhibitors of ELG1-dependent DNA repair in HEK293T cells | Potency, µM (series often up to 46.1 µM), inactives show at the highest dose activity change, negative = inhibition, actives largely listed as inhibitors | AID 504467 | actives 2.3% (n = 330,000) | HEK293T ELG1-luciferase reporter, luminescence, 16 h; DNA damage induced by 5-fluorouridine; note: potency is the fitted concentration of half-maximal effect; nearly all actives have a fitted effect of over 55% in size
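Overnight (16 hr) co-exposure of 2,000 cells/well to 5-fluorouridine and compound at 37 °C preceded detection. Luciferase was quantified via ONE-Glo luminescence; loss of signal denotes inhibition.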
* = called active by the depositor; ? = inconclusive; . = no result shown; [ ] = dose if it differs, or a comment. This is a sample that favours compounds with a hit; in the whole collection about 19% have one here. Unless noted, calls come from the whole dose curve; as a rule, active = well fitted curve in the direction sought with a large enough effect; inconclusive = small, poorly fitted or top-dose-only effect, or another doubt; inactive = no such curve, though single readings can be large; an effect the other way counts as inactive or inconclusive. % is set by controls: 0 for no effect and ±100 for the full control effect.

SMILES | DT40 TDP1 CPT | TDP1 block | DT40 TDP1 no CPT | Giardia killer | IL1B secr inh | ELG1 DNA repair
O=c1onc(-c2ccccc2)n1Cc1ccc([N+](=O)[O-])cc1 | 0% | . | -23% | . | -13 | .
NS(=O)(=O)c1ccc(CCNC(=O)COc2ccc3c4c(c(=O)oc3c2)CCC4)cc1 | -8% | 3% | 11% | -17 | 6 | 1%
NC1=C(O)C(=O)C(c2ccccc2)O1 (stereo not drawn) | -9% | -15% | 5% | -9 | 5 | 15%
OC(c1ccc(Cl)c(F)c1)c1ncc(-c2cccc3ccccc23)[nH]1 (stereo not drawn) | ? | . | ? | . | -60* | .
CC1(C)CC(=O)C=C(NCCO)C1 | -7% | -4% | -23% | -18 | 17 | 16%
CN1CC(C(=O)Nc2ccc(F)c(Cl)c2)CC1=O (stereo not drawn) | 1% | 3% | 4% | 13 | 8 | 9%
COc1ccc(N2CCN(c3oc(Cc4ccccc4)nc3C#N)CC2)cc1 | ? | 8% | 13µM* | 7 | -7 | ?
COc1ccc(C(=O)NCC(c2ccc3c(c2)OCO3)N2CCN(C)CC2)cc1 (stereo not drawn) | 1% | -2% | -23% | . | . | .
O=C(Nc1cccc(C(F)(F)F)c1)c1cc(CN2CCOCC2)on1 | -12% | 5% | ? | . | . | .
COc1ccc2cc(CN(Cc3ccco3)C(c3nnnn3C3CCCCC3)C(C)C)c(=O)[nH]c2c1 (stereo not drawn) | 23µM* | -1% | ? | -4 | 4 | 6%
CC(C)C1C(=O)N(Cc2cn(CCC3OCCCO3)nn2)CCS(=O)(=O)N1Cc1ccc(-c2cccc(CO)c2)cc1 (stereo not drawn) | -24% | . | ? | . | -15 | .
COc1ccc(C2Nc3ccccc3C(=O)N2Cc2ccco2)cc1COc1ccc([N+](=O)[O-])cc1 (stereo not drawn) | ? | 1% | 23µM* | 8 | ? | ?
CCOc1ccc(CCNC(=O)CCc2cn(Cc3ccc(F)cc3)c3ccccc23)cc1 | ? | 5% | 21µM* | . | . | .
COc1ccccc1C1c2[nH]c3ccccc3c2CCN1Cc1cnc(C)s1 (stereo not drawn) | ? | 0% | 18µM* | -2 | 6 | ?
Cn1c(=O)c2c3c(sc2n2c(SCC(=O)c4ccccc4)nnc12)COC(C)(C)C3 | . | 5% | . | . | . | 6%
CCOc1cc(/C=C(/C#N)c2nc3ccccc3[nH]2)ccc1Oc1ccc([N+](=O)[O-])cn1 | 13µM* | 5% | ? | -15 | ? | 28%
Cc1nn(-c2ccccc2)c(C)c1S(=O)(=O)O | -28% | 25µM* | 31% | -2 | 25 | -1%
Cc1ccc(S(=O)(=O)N2CCCCC2)cc1NC(=O)CSc1nnc(C2CC2)n1C | -20% | -1% | -18% | 12 | 23 | 12%
CN(C)Cc1ccccc1-c1ccc2ncnc(N3CCOCC3)c2c1 | ? | 10%[56.1 µM] | 21µM* | . | . | .
COc1ccc(C2C=C(c3ccccc3)Nc3ncnn32)cc1 (stereo not drawn) | 18µM* | 9% | ? | 5 | -19 | 8%
COc1ccc(C(=O)Nc2cccc(-c3ccc4nncn4n3)c2)cc1OC | ? | 2% | -30% | 14 | 50 | -6%
COc1ccc(-c2c(C#N)c(N)nc3c2CCc2ccccc2-3)cc1OC | 8.2µM* | 2% | 7.3µM* | -2 | 0 | ?
CCCCCC(=O)N1C[C@@H](n2cc(COC(=O)c3ccccc3)nn2)[C@H](O)C[C@@H]1c1ccc(Cl)cc1 | ? | . | ? | . | 7 | .
CCc1ccc(-n2c(=O)c3c4c(sc3n(CC(=O)c3ccc(Cl)cc3)c2=O)CCC4)cc1 | 2.6µM* | -3% | 2.6µM* | . | . | .
COc1ccc(CCNC(=O)Cn2nnc(-c3ccccc3F)n2)cc1OC | 9% | 1% | -4% | -9 | 27 | -12%
SMILES | DT40 TDP1 CPT | TDP1 block | DT40 TDP1 no CPT | Giardia killer | IL1B secr inh | ELG1 DNA repair
Cc1cc(C)cc(-n2c(SCC(N)=O)nc3c([nH]c4ccccc43)c2=O)c1 | ? | 2% | ? | . | . | .
N#C/C(=C\c1ccccc1)C(=O)NCc1ccc(F)cc1 | ? | -10% | ? | -3 | -98* | 17%
COc1cccc(-c2ccc3c(N)c(C(=O)c4ccc(Cl)cc4)sc3n2)c1 | 8.2µM* | . | 7.3µM* | . | . | .
COc1ccc(NC(=O)CCCC(=O)c2ccccc2)c(OC)c1 | 5% | . | -21% | -16 | 7 | ?
CCCCCCn1c(=O)n2n(c1=O)C[C@]1(OC(=O)Nc3c(C)noc3C)CN(S(=O)(=O)c3ccc(C)cc3)C[C@]1(O)C2 | ? | . | 21µM* | . | 1 | .
CNC(=S)NNC(=O)c1oc2nc(-c3ccccc3)cc(C)c2c1N | 6% | . | ? | -21 | 3 | 0%
COc1cccc(CNC(=O)CCC2CCCN(C/C=C/c3ccccc3OC)C2)c1 (stereo not drawn) | ? | -5% | 23µM* | 13 | ? | -11%
CCOC(=O)[C@]12CCC=C1N(CCC1=CCCCC1)C(=O)[C@H](CC(=O)N1CCC(c3ccccc3)CC1)C2 | ? | . | 18µM* | . | -3 | .
O=P(O)(O)C(O)(Cc1cnc2ccccn12)P(=O)(O)O | ? | . | 2% | . | . | .
CCCC(=O)O[C@@H]1C[C@@H](C)N(C(=O)c2ccccc2)c2ccc(C)cc21 | 21µM* | -3% | 21µM* | -4 | -3 | 2%
CC(C)(C)c1nc(-c2ccccc2)nc2c1OCCC2 | ? | . | ? | 5 | 24 | 23%
COc1ccc2c(CN3CCN(c4ccccc4F)CC3)cc(=O)oc2c1 | ? | . | ? | . | 9 | .
O=C(CSc1nn(-c2ccc(F)cc2)c(=S)s1)NCC1CCCO1 (stereo not drawn) | -20% | 0% | -19% | -2 | -5 | -4%
O=C(CN(CCc1ccccc1)S(=O)(=O)c1ccc(Br)cc1)N/N=C/c1ccccc1C(=O)O | 5% | -8% | -4% | 6 | -12 | 16%
O=C1COc2ccccc2N1Cc1c(F)cccc1Cl | -6% | . | ? | 18 | 65 | 12%
CCN(CC)c1ccc(S(=O)(=O)N2CCOCC2)cc1NC(=O)CN1CCN(Cc2ccccc2)CC1 | 16µM* | 8% | 15µM* | 11 | 0 | -22%
O=C(Cc1csc(N2CCOCC2)n1)N/N=C/c1ccc(Cl)cc1Cl | ? | 1% | ? | -5 | -21 | 23µM*
CCS(=O)(=O)N1CCN(C(=O)c2cccc3ccccc23)CC1 | -5% | . | 7% | 2 | 15 | 9%

Screens from PubChem BioAssay.
